aSyn rescue: inhibitors of alpha-synuclein toxicity in yeast | Yeast expressing alpha-synuclein, growth rescue, BacTiter-Glo, 24 h | Potency, µM (titrated, usually from 46.1 µM), for the others: at the highest dose growth rescue (activation), usual class: activators | 370,000 compounds, 0.14% hits | AID 652106; further: % of control where 0% means no effect; nearly all actives have a fitted effect of over 65% in size
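Rescue of yeast growth: cells expressing toxic alpha-synuclein, induced in galactose at OD600 0.02, incubated with compound 24 h at 30 C. ATP luminescence quantified growth; inhibitors of toxicity appear as activators.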
Abeta rescue: restores growth of yeast expressing A-beta42 peptide; yeast expressing A-beta42, growth rescue, OD600, 48 h; response scale: 0% DMSO, 100% iron-clioquinol control; Potency, µM (top dose mostly 46.1 µM), actives largely listed as activators; 410,000 compounds, 0.063% hits; AID 1347071; further: nearly all actives have a fitted effect of over 55% in size
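Yeast A-beta toxicity model in growth medium with pinned compounds, 48 h at 30 C; growth read as absorbance at 600 nm. Normalized to FeCl3/clioquinol equimolar mix (positive) and DMSO (negative).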
TDP43 rescue: inhibitors of TDP-43 toxicity in yeast; TDP-43 expressing yeast growth rescue, BacTiter-Glo, 24 h; Potency, µM (doses to about 46.1 µM), without a hit: at the highest dose growth rescue (activation), most hits filed as activators; 410,000 compounds, 1.8% hits; AID 652104; further: % of control where 0% means no effect; nearly all actives have a fitted effect of over 50% in size
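Luminescence from BacTiter-Glo reports growth of TDP-43-expressing yeast after 24 hr at 30 deg C with compound. Cells were raffinose-pregrown to mid-log, then seeded in galactose medium at OD600=0.02.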
Mito fusion act: blocks mitochondrial division or promotes mitochondrial fusion. S. cerevisiae fusion-defective mutant growth rescue, CellTiterGlo 48 h. Potency, µM (highest dose often 46.1 µM), for the others: at the highest dose growth rescue (activation), most hits filed as activators. 320,000 compounds, 0.23% hits. AID 485298; further: % of control where 0% means no effect; nearly all actives have a fitted effect of over 45% in size
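S. cerevisiae fusion-defective temperature-sensitive mutants (e.g. fzo1-1, mgm1-5) grown 48 h at 37C in YPEG (ethanol/glycerol non-fermentable) medium with 23 nl compound per well; growth rescue read as CellTiterGlo luminescence.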
FUS yeast rescue: suppressors of FUS proteinopathy in yeast; S. cerevisiae FUS-expressing, growth rescue, OD600, 24 h; Potency, µM (titrated, usually from 76.6 µM), usual class: activators; 390,000 compounds, 0.24% hits; AID 1347120;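 further: plate controls were DMSO vehicle for no effect and reference control for full effect; nearly all actives have a fitted effect of over 55% in size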
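Cultures pregrown in 2.5% raffinose medium are shifted to minimal medium containing 2% galactose to express toxic FUS. Compounds are tested at several concentrations. After 24hr at 30C, growth is quantified at 600 nm absorbance.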
* marks the source's active call; other numbers are inactive results; i = inactive; ? = inconclusive; . = no result given; [ ] = remark or other dose. A selection: hits, their analogues and other compounds. The true share with any hit is near 2.2%. The call rests on the fitted dose curve; in most records, active means well fitted curve in the direction sought with a large enough effect; inconclusive means small, poorly fitted or top-dose-only effect, or another doubt; inactive means no such curve, though single readings can be large; an effect the other way counts as inactive or inconclusive. Potency means the concentration at half of the fitted maximal effect.

SMILES	aSyn rescue	Abeta rescue	TDP43 rescue	Mito fusion act	FUS yeast rescue
O=C(Nc1ccc(NC(=O)c2ccncc2)cc1)c1ccncc1	.	.	.	-1.0%	.
O=c1[nH]cnc2scc(-c3ccc(-c4ccccc4)cc3)c12	13.8%	i	23.3%	2.4%	i
C[C@@H]1CN([C@H](C)CO)C(=O)c2cc(NC(=O)Cc3cn(C)c4ccccc34)ccc2O[C@H]1CN(C)C(=O)Nc1ccc2c(c1)OCO2	2.0%	i	0.0%	.	31.6µM*
Cc1ccc2c(C(=O)CNc3nc(C)c(C)s3)c(C)[nH]c2c1	-1.7%	.	.	.	.
O=C(Nc1ccc(Cl)cc1Cl)OC1CCC12CCC(c1ccccc1)CC2 (configuration not stated)	.	.	.	.	i
COc1ccc2nc(N(Cc3cccnc3)C(=O)COc3ccccc3)sc2c1	.	i	15.8µM*	.	i
Cc1oc(C(=O)O)cc1COc1cccc2ccccc12	2.1%	i	31.6µM*	7.4%	i
CCOc1ccc(NC(=O)CN(c2ccccc2OCC)S(=O)(=O)c2ccccc2)cc1	.	i	0.0%	.	i
CCOC(=O)c1ccccc1NC(=O)c1cc2c(=O)oc3ccc(C)cc3c2s1	.	i	-13.9%	.	i
Cc1ccsc1-c1nc(CSCC(=O)N2CCN(c3ccccc3)CC2)c(C)o1	16.1%	i	12.6µM*	?	i
Cc1[nH]c2ccc(C(=O)N3CCN(c4cccc(Cl)c4)CC3)cc2c1C	20µM*	i	?	-5.0%	?
Cn1c(=O)c2c(nc(NCCc3ccccc3)n2Cc2ccc(F)cc2)n(C)c1=O	4.0%	i	17.0%	22.8%	i
COc1ccc([C@H]2CC(=O)C=C(c3ccc(Cl)cc3C)C2)cc1	-0.6%	i	17.8µM*	?	?
O=C1C=C(c2ccc(-c3ccccc3)c(F)c2)C[C@@H](c2ccc(F)cc2)C1	1.1%	i	12.5%	3.1%	i
COc1ccc(CCC(=O)NCCOc2ccc(Cl)cc2)cc1	2.1%	i	8.91µM*	-2.9%	i
CCOc1ccc(CNCc2c(C(=O)O)n(Cc3ccccc3F)c3cc(OC)ccc23)cc1	.	i	7.3%	.	i
COc1ccc(C(=O)/C=C/c2ccccc2)c(O)c1	-1.3%	i	?	-3.0%	i
O=C(O)c1ccc(-c2ccc(Cl)cc2Cl)o1	17.2%	i	?	2.4%	i
CC1C(=O)N(Cc2cn(CCC3OCCO3)nn2)CCS(=O)(=O)N1Cc1ccc(-c2ccc(Cl)c(Cl)c2)cc1 (configuration not stated)	26.2%	i	15.8µM*	.	?
COc1cc(O)c(C(CC(=O)N2CCCC2)c2ccc3c(c2)OCO3)c(OC)c1 (configuration not stated)	7.5%	i	-3.2%	-0.8%	i
CCC(=O)Nc1cc(C(=O)OC(C(=O)c2ccc(C)c(C)c2)c2ccccc2)ccc1C (configuration not stated)	-0.5%	i	-0.1%	3.5%	10µM*
CCOC(=O)c1c(C)oc2nc(C)nc(NCCCN3CCN(c4ccc(F)cc4)CC3)c12	.	i	8.1%	.	i
O=C(CC1S/C(=N\S(=O)(=O)c2ccccc2)N(c2ccccc2)C1=O)Nc1ccc(F)cc1 (configuration not stated)	7.6%	i	-2.6%	4.6%	17.8µM*
C=CCn1c(SCc2ccc(C#N)cc2)nnc1-c1cccc(Cl)c1	5.7%	i	14.1µM*	0.4%	i
Cc1ccc2oc(-c3cccc(N)c3)nc2c1	-2.9%	i	12.6µM*	14.8%	i
SMILES	aSyn rescue	Abeta rescue	TDP43 rescue	Mito fusion act	FUS yeast rescue
O=S(=O)(NCc1c(Cl)cccc1Oc1ccccc1)c1ccccc1	18.4%	i	?	1.9%	i
CCC(c1nnnn1-c1ccc2c(c1)OCCO2)N1CCN(c2ncccc2C(F)(F)F)CC1 (configuration not stated)	?	i	12.6µM*	.	?
Cc1ccc(NC(=O)c2ccc(CSc3nnc(C)s3)cc2)c(C)c1	-1.1%	i	6.0%	3.4%	i
CCN(CC)c1ccc(NC(=O)C(Cc2ccccc2)NS(=O)(=O)c2ccc(Br)s2)c(C)c1 (configuration not stated)	.	i	13.0%	.	i
CCCC(=O)N1CCC1(C)C(=O)Nc1ccc(-n2cccc2)cc1 (configuration not stated)	3.1%	i	20µM*	.	i
O=S(=O)(c1ccccc1)N1CCC(Oc2ccc(-n3cnnn3)cc2)CC1	5.9%	i	?	35.5µM*	i
Cc1noc(C)c1S(=O)(=O)N(C)C[C@H]1OCc2cnnn2CCCC(=O)N([C@@H](C)CO)C[C@H]1C	-0.1%	i	21.0%	.	i
O=C(COc1ccc(Br)cc1Cl)c1ccc[nH]1	12.2%	i	20µM*	-8.6%	i
CN1C(=O)c2ccccc2Sc2ccc(NC(=O)COc3ccccc3)cc21	.	i	-17.8%	.	?
Cc1c(C)c2cc3c(c(C)c2oc1=O)OCN(CCc1ccccc1)C3	.	i	-11.5%	.	i
COc1ccc(OC(=O)c2c(C)nn(-c3ccccc3)c2C)cc1	-20.5%	i	22.4µM*	8.0%	i
Cc1cc2nn(-c3ccc(F)cc3)nc2cc1NC(=O)c1cc(Cl)ccc1Cl	.	i	12.0%	.	i
COC(=O)[C@@]12CCCCN1[C@H](c1ccc(-c3ccc(F)cc3)cc1)[C@@H]1C(=O)N(C)C(=O)[C@@H]12	15.9%	i	12.6µM*	12.6µM*	i
COC(=O)Cc1ccc(NC(=S)NCc2cccc(OC)c2)cc1	7.0%	i	12.9%[9.22 µM]	-3.8%	i
Cc1ccc2c(c1)-c1cc(C)nn1C(c1cc(Br)ccc1O)N2 (configuration not stated)	.	i	21.4%	.	i
Cc1ccc(CCNS(=O)(=O)c2ccc3c(c2)CCN3C(=O)CCC(=O)O)cc1	.	i	-3.0%	.	i
CC(=O)Nc1ccc(C2=CC(=O)C[C@H](c3ccc4c(c3)OCO4)C2)cc1	-4.5%	i	22.4µM*	18.9%	i
Cc1cc(C)c(/C=C(\C#N)C(N)=S)c(C)c1	27.2%	i	11.2µM*	.	i
COc1cccc(-n2nnnc2S(C)(=O)=O)c1	-17.1%	i	1µM*	-22.2%	.
Cc1nc2ccc(NS(=O)(=O)c3c(F)cc(F)cc3Br)cc2s1	?	i	15.8µM*	7.7%	i
O=C(O)c1cccc(COc2cccc3ccccc23)c1	-52.0%	i	35.5µM*	.	i
CC(C)C[C@@H](CN)NC(=O)c1nc[nH]c1C(=O)N[C@@H](CC(C)C)C(=O)CNC[C@H](C)NC(=O)c1nc[nH]c1C(=O)N[C@@H](CC(=O)O)C(=O)O	0.6%	i	9.4%	.	i
CC(=O)Nc1cc(-c2ccccc2)cn2c(-c3ccc(F)c(Cl)c3)cnc12	-16.6%	i	?	.	?
O=C(Nc1ccc(Cl)c(C(F)(F)F)c1)c1ccncc1	-1.4%	i	10µM*	0.1%	i
CNC(=O)CC1C(=O)N(Cc2ccccc2)C(=S)N1NC(=O)c1cccc(F)c1 (configuration not stated)	-9.4%	i	6.8%	-2.1%	.

Screens as filed in PubChem BioAssay.
